PubChem BioAssay (NCI)
“And” between values parts separate entries of the source, which are not always exact repeats. Identical values can stand only once. Compounds without any hit were thinned out: in the full panel of roughly 83,000, 20% have a hit.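 Values shown are percent growth following 48 h exposure of cells in 96-well plates to a single concentration of compound; below 10 was considered active.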 The source made the active and inactive calls.

Columns and labels:
Assay in all cases: NCI-60 one-dose screen, 48 h (100 = growth as untreated, 0 = no growth, -100 = all killed)
Settings in all cases: 10 µM unless noted
[1] = system: NCI-H23 lung
[2] = system: NCI-H226 lung
[3] = system: NCI-H322M lung
[4] = system: HOP-62 NSCLC
[5] = system: NCI-H460 lung
[6] = system: HOP-92 NSCLC
[7] = system: NCI-H522 lung
[8] = system: A549/ATCC NSCLC
[9] = system: 786-0 renal
[10] = system: COLO 205 colon

COc1cc(C=O)ccc1Oc1ccc([N+](=O)[O-])cc1[N+](=O)[O-]
growth [1]: 95.6% (inactive) | growth [2]: 99.9% (inactive) | growth [3]: 104% (inactive) | growth [4]: 94.2% (inactive) | growth [5]: 104% (inactive) | growth [6]: 78.8% (inactive) | growth [7]: 94.3% (inactive) | growth [8]: 88.4% (inactive) | growth [9]: 102% (inactive) | growth [10]: 108% (inactive)

O=c1c2c([nH]c3ccccc13)CCCC2
growth [1]: 100% (inactive) and 68.1% (inactive) | growth [2]: 100% (inactive) | growth [3]: 113% (inactive) and 77.7% (inactive) | growth [4]: 98.5% (inactive) and 40.1% (inactive) | growth [5]: 99.8% (inactive) and 22.8% (inactive) | growth [6]: 83.9% (inactive) and 52.4% (inactive) | growth [7]: 92.4% (inactive) and 37.6% (inactive) | growth [8]: 93.8% (inactive) and 56.3% (inactive) | growth [9]: 107% (inactive) and 74.3% (inactive) | growth [10]: 94.5% (inactive) and 8.36% (active)

CCCCn1c(C(=O)c2c[nH]c3ccccc23)n[nH]c1=S
growth [1]: 92.6% (inactive) | growth [2]: 92.5% (inactive) | growth [3]: 96.7% (inactive) | growth [4]: 86% (inactive) | growth [5]: 98.7% (inactive) | growth [6]: 89.4% (inactive) | growth [7]: 83.3% (inactive) | growth [8]: 92.3% (inactive) | growth [9]: 102% (inactive) | growth [10]: 106% (inactive)

Nc1nc(Nc2ccc(F)cc2)nn1C(=O)c1cc(Cl)ccc1Cl
growth [1]: 71.9% (inactive) | growth [2]: 80.9% (inactive) | growth [3]: 66.4% (inactive) | growth [4]: 85.4% (inactive) | growth [5]: 69.4% (inactive) | growth [6]: 75.1% (inactive) | growth [7]: 87.8% (inactive) | growth [8]: 75.2% (inactive) | growth [9]: 72.9% (inactive) | growth [10]: 83.8% (inactive)

Cc1ccc(C(=O)N(CCCN)[C@@H](c2nc3cc(Cl)ccc3c(=O)n2Cc2ccccc2)C(C)C)cc1
growth [1]: 8.15% (active) | growth [2]: 22.6% (inactive) | growth [3]: -9.48% (active) | growth [4]: -28% (active) | growth [5]: -72.4% (active) | growth [6]: -16.3% (active) | growth [7]: -45.9% (active) | growth [8]: -40% (active) | growth [9]: -13.7% (active) | growth [10]: -72.3% (active)

Cc1ccc(-c2nc3nc(-c4ccccc4)nc(N4CCCNCC4)c3o2)cc1
growth [1]: 19.4% (inactive) | growth [2]: 88.9% (inactive) | growth [3]: -6.9% (active) | growth [4]: -27.1% (active) | growth [5]: -57.7% (active) | growth [6]: -33.5% (active) | growth [7]: -69.6% (active) | growth [8]: -66.5% (active) | growth [9]: -97.1% (active) | growth [10]: -86.9% (active)

COc1cc(C(=O)c2ccccc2C(=O)O)c(OC)c2c1CCCC2
growth [1]: 98.2% (inactive) and 94.4% (inactive) | growth [2]: 108% (inactive) | growth [3]: 108% (inactive) and 101% (inactive) | growth [4]: 106% (inactive) | growth [5]: 103% (inactive) and 107% (inactive) | growth [6]: 95.8% (inactive) | growth [7]: 106% (inactive) and 145% (inactive) | growth [8]: 97.5% (inactive) and 101% (inactive) | growth [9]: 94.2% (inactive) and 97.6% (inactive) | growth [10]: 114% (inactive) and 108% (inactive)

Cc1ccc(-c2nc3nc(-c4ccc(Br)cc4)nc(N4CCCNCC4)c3o2)cc1
growth [1]: 97.9% (inactive) | growth [2]: 103% (inactive) | growth [3]: 68.9% (inactive) | growth [4]: 82% (inactive) | growth [5]: -73% (active) | growth [6]: 91.7% (inactive) | growth [7]: 72.6% (inactive) | growth [8]: -74.7% (active) | growth [9]: -90.6% (active) | growth [10]: -49% (active)

C=C(CN1CC=CCC1)[C@@H]1CC[C@]2(COC(C)=O)CC[C@]3(C)[C@H](CC[C@@H]4[C@@]5(C)CC[C@H](O)C(C)(C)[C@@H]5CC[C@]43C)[C@@H]12
growth [1]: 102% (inactive) | growth [2]: 92.5% (inactive) | growth [3]: 114% (inactive) | growth [4]: 107% (inactive) | growth [5]: 96.3% (inactive) | growth [6]: 92.7% (inactive) | growth [7]: 95% (inactive) | growth [8]: 95.3% (inactive) | growth [9]: 103% (inactive) | growth [10]: 105% (inactive)

Nc1c(C(=O)Nc2ccncc2)sc2nc3c(cc12)CCCCCCCC3
growth [1]: -63.2% (active) | growth [2]: 17.6% (inactive) | growth [3]: -54.4% (active) | growth [4]: -74.2% (active) | growth [5]: -66.7% (active) | growth [6]: -76.2% (active) | growth [7]: -84.9% (active) | growth [8]: -62.7% (active) | growth [9]: -93.9% (active) | growth [10]: -83.2% (active)

Nc1ncc(-c2ccc3ncnc(N4CCc5ccc(Cl)cc54)c3c2)cc1C(F)(F)F
growth [1]: 35.4% (inactive) | growth [2]: 20.5% (inactive) | growth [3]: 7.25% (active) | growth [4]: 17.3% (inactive) | growth [5]: 18.1% (inactive) | growth [6]: -7.6% (active) | growth [7]: 14.1% (inactive) | growth [8]: 13.5% (inactive) | growth [9]: 8.59% (active) | growth [10]: 7.3% (active)

O=C1C(N2CCOCC2)=C(I)C(=O)c2ncccc21
growth [1]: 58.1% (inactive) | growth [2]: 84.8% (inactive) | growth [3]: 99.1% (inactive) | growth [4]: 55.8% (inactive) | growth [5]: 58.8% (inactive) | growth [6]: 123% (inactive) | growth [7]: 36.5% (inactive) | growth [8]: 85.8% (inactive) | growth [9]: 90% (inactive) | growth [10]: 102% (inactive)

Nc1ccc(S(=O)(=O)c2ccc(N)cc2)cc1
growth [1]: 99.8% (inactive) and 99.3% (inactive) | growth [2]: 92.2% (inactive) and 103% (inactive) | growth [3]: 96.7% (inactive) and 81.5% (inactive) | growth [4]: 107% (inactive) | growth [5]: 109% (inactive) and 102% (inactive) | growth [6]: 70.4% (inactive) and 87% (inactive) | growth [7]: 110% (inactive) and 94.6% (inactive) | growth [8]: 98.5% (inactive) | growth [9]: 103% (inactive) and 112% (inactive) | growth [10]: 115% (inactive) and 95.2% (inactive)

O=S(=O)(Nc1cc(Sc2cccc3cccnc23)c(O)c2ccccc12)c1ccc(F)cc1
growth [1]: 17.7% (inactive) | growth [2]: 44.3% (inactive) | growth [3]: 31.7% (inactive) | growth [4]: 44.7% (inactive) | growth [5]: 4.76% (active) | growth [6]: 4.76% (active) | growth [7]: -48.7% (active) | growth [8]: 11.9% (inactive) | growth [9]: 2.18% (active) | growth [10]: -64.6% (active)

CC(=O)N1N=C(c2ccc(F)cc2)CC1c1sc(N(C)Cc2ccccc2)nc1Cl (stereo not given)
growth [1]: 85.1% (inactive) | growth [2]: 102% (inactive) | growth [3]: 99.6% (inactive) | growth [4]: 91.7% (inactive) | growth [5]: 106% (inactive) | growth [6]: 85.9% (inactive) | growth [7]: 81.6% (inactive) | growth [8]: 88.6% (inactive) | growth [9]: 84.9% (inactive) | growth [10]: 98.7% (inactive)

Cc1nnc(NS(=O)(=O)c2ccc(N=Nc3ccc(N)nc3N)cc2)s1
growth [1]: 100% (inactive) and 110% (inactive) | growth [2]: 111% (inactive) and 110% (inactive) | growth [3]: 114% (inactive) and 92.8% (inactive) | growth [4]: 113% (inactive) | growth [5]: 110% (inactive) and 112% (inactive) | growth [6]: 95.5% (inactive) | growth [7]: 96.7% (inactive) | growth [8]: 97.1% (inactive) and 112% (inactive) | growth [9]: 102% (inactive) and 99.8% (inactive) | growth [10]: 110% (inactive)

C/C=C(/C)C(=O)O[C@@H]1CC(C)(C)CC2C34OC(=O)[C@@]21CC[C@@]3(C)[C@]1(C)CCC2C(C)(C)C(=O)CC[C@]2(C)C1C[C@@H]4Cl (stereo not given in full)
growth [1]: 95.4% (inactive) | growth [2]: 86.7% (inactive) | growth [3]: 98.2% (inactive) | growth [4]: 94.5% (inactive) | growth [5]: 97.7% (inactive) | growth [6]: 74.7% (inactive) | growth [7]: 93% (inactive) | growth [8]: 91% (inactive) | growth [9]: 90.4% (inactive) | growth [10]: 98.8% (inactive)

O=C(CCCOc1ccc(Br)cc1)Nc1ncc(Cc2ccc(F)cc2)s1
growth [1]: 86.5% (inactive) | growth [2]: 88.8% (inactive) | growth [3]: 78.5% (inactive) | growth [4]: 75.3% (inactive) | growth [5]: 90.4% (inactive) | growth [6]: 58% (inactive) | growth [7]: 75.1% (inactive) | growth [8]: 84.8% (inactive) | growth [9]: 86.3% (inactive) | growth [10]: 63.3% (inactive)

COc1ccc2c(c1)CCNC21C(=O)Nc2c(Br)cc(Br)cc21 (stereo not given)
growth [1]: 98.4% (inactive) | growth [2]: 101% (inactive) | growth [3]: 90.3% (inactive) | growth [4]: 86.1% (inactive) | growth [5]: 101% (inactive) | growth [6]: 93.2% (inactive) | growth [7]: 91.6% (inactive) | growth [8]: 99.2% (inactive) | growth [9]: 94.8% (inactive) | growth [10]: 112% (inactive)

O=C(/C=C/c1ccc(F)cc1)Nc1ncc(Cc2ccc(F)cc2)s1
growth [1]: 61.5% (inactive) | growth [2]: 70% (inactive) | growth [3]: 41.4% (inactive) | growth [4]: 39% (inactive) | growth [5]: 17% (inactive) | growth [6]: 71.5% (inactive) | growth [7]: 19.1% (inactive) | growth [8]: 38.1% (inactive) | growth [9]: 46.7% (inactive) | growth [10]: 23.8% (inactive)

COc1ccc(-c2cc3cnc4ccccc4c3oc2=O)cc1
growth [1]: 94.4% (inactive) | growth [2]: 103% (inactive) | growth [3]: 94.5% (inactive) | growth [4]: 105% (inactive) | growth [5]: 104% (inactive) | growth [6]: 73.5% (inactive) | growth [7]: 97.4% (inactive) | growth [8]: 101% (inactive) | growth [9]: 89% (inactive) | growth [10]: 103% (inactive)

Cc1ccc2c(c1)C(C)Cc1c(ncnc1-n1cnc3cc(C)ccc31)N2C (stereo not given)
growth [1]: 34% (inactive) | growth [2]: 47.4% (inactive) | growth [3]: 63.5% (inactive) | growth [4]: 27.6% (inactive) | growth [5]: 3.51% (active) | growth [6]: 10.4% (inactive) | growth [7]: -30% (active) | growth [8]: 8.39% (active) | growth [9]: 10.7% (inactive) | growth [10]: -51.2% (active)

CN1C(=O)N(C)C2(c3ccccc3)N(CC(=O)Nc3ccccc3O)C(=O)NC12c1ccccc1 (stereo not given)
growth [1]: 101% (inactive) | growth [2]: 90.7% (inactive) | growth [3]: 100% (inactive) | growth [4]: 102% (inactive) | growth [5]: 106% (inactive) | growth [6]: 107% (inactive) | growth [7]: 86.2% (inactive) | growth [8]: 109% (inactive) | growth [9]: 103% (inactive) | growth [10]: 110% (inactive)
